From the supplement of paper PMC6555819

system: PPARg:RXRa 270nM:90nM, anti-RXR (NR concentration 270 nM, RXRa partner concentration 90 nM); assay: PBM binding z-score (relative to random genomic background probes); higher = stronger binding; sequences stand for … in GC…GCGATTGACAGCGTAGAATGAAGG
Outline: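 Ligand-free nuclear receptor dimers were applied to custom Agilent 4×180K protein-binding microarrays whose double-stranded probes carried direct-repeat seeds, single-nucleotide variants, half-site ablations and random human genomic background sequences in 34-nt variable regions. Incubation lasted 1 h. Binding z-scores were computed against the random background probes from regression-normalized fluorescence.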

Sequence	PBM binding z-score
TTACCAAGGTGAAAGTCGTTGATCCCTCTGTAGA	1.61
GTACGAAGGTGAATAGGTCGTTGATGAGTAGGCG	1.87
TGTTGTAGATCAACAGGAGGTTAAGAAAGATCGA	0.456
TCATATAGGTAAATGCTAGGTGAGAGTCCGATCT	1.86
GATACAGTGTCAGCTAGAGGCCAGAGTATGGAAA	-0.349
CCTACTGGGACACGAAAGGTCATTGATTCAGTGA	4.72
TCTCGGAGGACACGAGAGGTCAGAGCTCGACATC	1.88
CGTCGAAGGTCAAAGGTCAGTGAAGAGATGACGG	8.74
TCTACAGGGTCAAAGGCCAGAGTACGAATGTCGA	7.12
TCTAGCAGGCCAGAGGATCACTCAAGAGGTACGG	1.2
CCTACTGGGCCAAAGGTTATTGATTCCAATGCTC	9.22
CGTCCAAGGTCAATGGTAGGTCAGTGAAAGCATT	4.73
TCTCGGAGGAGACGAAAGGTCAGAGCTCGACATC	5.01
TGAATGAGTTTATAAGATCAGGGAACGTTGCAAA	0.389
ATCTCTAGGTAAAGATAGTTCGGTGAATGCAAAT	0.307
AGAACGAGGGCACGCTGAGTTGAAAGCAGAGTAG	1.77
TGAATGAGGTTATACGATCAGGGAACGTTGCAAA	1.79
TGAATGAGATTAAAGATCAGGGAACGTGGCGTCG	2.19
GATACAGGGTCACCTAGAGGCCAGAGTATGGAAA	6.02
CTGGAAAGGTCGTGCTCAGGTGAGTATACCAAAC	3.81

Sequence	PBM binding z-score
TTACCAAGGTGTAAGGTCGTTGATGCACGCCTTG	4.03
CGTCAAAGTTCAACTAAGGTACCGTAAAGCACGC	5.42
CGTCCAAGGTCAAGGTTAGTGAAAGAGACTCGAA	5.18
TCTGCTAGATCAGTTGGTCAGCTAACGAGCTGCC	0.389
TCATATAGTTAAATGCTAGGTGAAAGTCCGATCT	2.11
CCAACTGGGGCATAAGGTTACCATAAGCCAGCCC	3.93
ATCTCTAGGTAACAAGTGCAGTGAAAGAGAGGAC	1.38
GCATATAGGTAAAACAAGGTGAAAGTCCGATTGT	1.69
TTACCAAGGTGAAAGGCCGTTGATGCACGCCTTG	4.98
CCTATTAGTTGACCAGAAGGGCAACCGAAGCTCG	0.467
TCTCGGAGGACACGAAGATCAGAGCTTTCCAGAG	0.96
TCTGCTAGGTCAACGATGGTCAGCCAATCTGCTA	3.17
CCGACTGGGGCATAAGGTTACGATAAGCCAGCCC	3.55
ACTAGCAGGCCAAGGGTCACCCAAGATTAGTCCG	7.88
ACTTACGGGTCAACGAGGTAATAGCACGCGTATA	5.53
GCTACCAGGCCATTTGGGTCACTCAATGACGGGC	0.744
TCGAGTAGGTTAGTCGGGGCATTCATCCAACATA	0.755
CGAACTAGCTCAGAACAGGACAGTGAAGGATGAT	-0.694
TCATATAGGTAAAGGCGAAAGTCGAACGATATGA	2.52
